Assay results from PubChem BioAssay AID588463 (National Center for Advancing Translational Sciences (NCATS), 2011).
Out of some 1,200 compounds screened, about 15 (1%) were called active. Roughly 7% stayed inconclusive and do not appear here. Calls come from the whole dose curve; as a rule, active = well fitted activation curve with a large enough effect; inconclusive = small, poorly fitted or top-dose-only effect; inactive = flat fitted curve, though single readings scatter. This excerpt belongs to a sample that is enriched for actives.

The molecules below were run against Beta-2 adrenergic receptor (Homo sapiens) (UniProt P07550) (assay: qHTS assay of beta-arrestin-biased ligands of beta2-adrenergic receptor: Hit Validation). Conditions: cell-based beta-arrestin recruitment to beta2AR; Potency: activation; series mostly up to 46.1 µM; activation: at the top concentration.
Sequence of Beta-2 adrenergic receptor (Homo sapiens) (P07550 whole entry, looked up): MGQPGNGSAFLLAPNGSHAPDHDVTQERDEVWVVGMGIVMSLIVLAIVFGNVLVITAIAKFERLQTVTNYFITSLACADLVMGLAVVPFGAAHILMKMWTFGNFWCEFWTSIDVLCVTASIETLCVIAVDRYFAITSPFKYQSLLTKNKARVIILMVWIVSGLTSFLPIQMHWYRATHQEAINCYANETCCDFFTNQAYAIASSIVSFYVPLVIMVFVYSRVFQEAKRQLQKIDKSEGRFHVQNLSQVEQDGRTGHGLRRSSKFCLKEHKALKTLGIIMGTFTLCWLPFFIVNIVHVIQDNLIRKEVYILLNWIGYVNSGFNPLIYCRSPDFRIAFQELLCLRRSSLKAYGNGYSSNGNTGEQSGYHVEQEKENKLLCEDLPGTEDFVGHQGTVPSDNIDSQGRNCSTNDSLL
Excerpt: The concept of biased agonism is an emerging concept of molecular pharmacology which proposes that seven transmembrane receptors (7TMRs) or G protein-coupled receptors (GPCRs), exist in multiple signaling conformations and complexes and that ligands (either agonists or antagonists) can induce signaling biased responses for distinct signal transduction cascades.
Furthermore, accumulating evidence over the last decade has drawn attention to a novel function of beta-arrestins as signal transducers that scaffold various signaling molecules upon activation of 7TMRs. […] This beta-arrestin-biased signaling presumably leads to distinct physiological outcomes from those by G protein activation.
Additionally, the active receptor conformations which […] on this beta-arrestin signaling are likely different from those activating G protein signaling
The goal of this screening project will be to discover and optimize novel beta-arrestin-biased ligands for beta2-AR signaling. A luminescent cell-based assay for beta2-AR-mediated agonism, known as the Tango assay, has been validated in which ligand binding of a recombinant beta2-AR and subsequent recruitment of a recombinant beta-arrestin lead to the release of the transcriptional activator tTA, which upregulates transcription of a tTA-responsive luciferase gene.
NIH Molecular Libraries Probe Production Network [MLPCN]
NIH Chemical Genomics Center [NCGC]
PI: Bryan Roth (UNC) and Bob Lefkowitz (Duke)
NCGC Assay Protocol Summary:
Tango cells were dispensed into white, solid, tissue-culture-treated 1536-well plates at 1500 cells/well in DMEM, containing 1% fetal bovine serum (FBS). Then, 23 nL of compounds or DMSO were delivered to each well using a pin tool. Plates were incubated at 37 degrees C, 5% CO2 for 18 hr. Then 2.5 uL luminescent substrate mix (in-house prepared: 150 mM Tris-Cl, pH 7.6, 3 mM MgCl2, 1% Triton X-100, 5 mM DTT, 0.5 mM CoA, 0.15 mM ATP, 0.44 mM D-luciferin, final concentrations) was added to each well. Plates were then incubated for 15 minutes at room temperature, and subsequently measured on a ViewLux plate reader for luminescent signal using a clear filter with a 10 second exposure and 2x binning. The %Activity was determined from the corrected luminescence values.
Concentration-response curves were fitted to the signals arising from the resulting luminescence. The concentration-effect curves were then classified based on curve quality (r2), response magnitude and degree of measured activity, and compounds were subsequently categorized based on their curve class.
Keywords: biased agonism, beta2-AR, beta-arrestin, GPCR, 7TMR, Tango, luminescence, MLSMR, MLPCN, NIH Roadmap, qHTS, NCGC
Potency is the fitted concentration of half-maximal effect.
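Throughout, for activation: plate controls were DMSO for no effect and maximal isoproterenol or metaproterenol response for full effect.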

activation, inactive:
Cc1cccc(NNC(=S)Nc2c(C)cccc2C)c1 -0.528%
Cc1cc(/C=N/NC(N)=S)c(C)n1-c1ccc(Br)cc1 -2.46%
Cc1cccc(-n2ncc3c(Nc4c(C)n(C)n(-c5ccccc5)c4=O)ncnc32)c1 -4.29%
Cc1nnc(NC(=O)c2ccc3ccccc3c2)o1 -1.26%
CCc1cc(=O)oc2cc3occ(C)c3cc12 -1.07%
CNC(=S)N/N=C/c1c(C)cccc1Cl -3.5%
CC(=O)O[C@H]1C2OC(=O)C(C)=C2[C@@H]2OC(=O)[C@]3(CCC4OC41C)OC23 (stereo partly specified) -1.78%
CCOc1ccc(/C=N/NC(=O)Cc2csc(Nc3cccc(C(F)(F)F)c3)n2)c(OCC)c1 4.88%
CCC(=O)Nc1cccc(-c2nnc(SCC(=O)c3ccccc3)n2C)c1 -3.27%
COc1cc(-c2nc(-c3ccccc3)c(-c3cc([N+](=O)[O-])ccc3C)[nH]2)cc(OC)c1OC -0.686%
O=C(Nc1cnccn1)c1ccc(Cl)cc1 -1.39%
Cc1ccc(S(=O)(=O)N(CC(=O)N/N=C/c2ccco2)c2cc(Cl)cc(Cl)c2)cc1 0.42%
CCCn1c(-c2ccc(F)cc2)n[nH]c1=S -4.3%
COCCNC(=S)NN=C1CCC(c2ccccc2)CC1 (stereo unspecified) -3.79%
Cc1ccc(S(=O)(=O)Nc2cccnc2)cc1 -2.88%
Cc1nc2ccc(NC(=O)CS(=O)(=O)c3ccccc3)cc2s1 -1.85%
CCOc1ccc2nc(NC(=S)N(C)C)sc2c1 -1.49%
COc1ccccc1CN1C[C@@H]2C[C@@H](c3ccc4nsnc4c3)N3CCC[C@@]23C1=O -1.58%
CCOC(=O)C(Sc1cc(-c2ccccc2)nc2ncnn12)C(C)=O (stereo unspecified) -1.39%
O=C(NCCOc1cccnc1)C1CCC(=O)N(Cc2ccccc2F)C1 (stereo unspecified) -3.24%
CC(=O)c1sc(Nc2nc3ccc(F)cc3s2)nc1C -2.59%
CN(Cc1ccccc1)C(=O)CN1C(=O)c2ccccc2C1=O -3.09%
C/C(=N\NC(=S)NCc1ccccc1)c1ccc2ccccc2c1OC(F)F -2.23%
CC(=O)Oc1ccc2cc(-c3ccccc3)c(=O)oc2c1 -2.83%
CCC(Sc1nc2ccsc2c(=O)n1-c1ccc(Cl)c(C)c1)C(=O)NCc1ccco1 (stereo unspecified) -1.32%
CC(=O)N1CCN(CC(=O)c2ccc(Br)cc2)CC1 -1.68%
CCN(C(=O)Cn1c(Cl)nc2c1c(=O)n(C)c(=O)n2C)C1CCCCC1 -1.79%
Cc1cc(-c2n[nH]c(=S)n2/N=C/C(Cl)=C/c2ccccc2)n[nH]1 -3.11%
S=c1[nH]c(-c2ccccc2)cn1/N=C/c1cccs1 -3.12%
N#CC[C@H](Cc1ccccc1)N1CC[C@@H](O)CCC1=O -0.52%
COCCNC(=S)N/N=C(\C)c1ccc(Cl)c(Cl)c1 -1.6%
Cc1cc(C)n(-c2nc(NC(C)C)nc(NC(C)C)n2)n1 -3.01%
CCOc1cccc(N)c1 -1.3%
CCCn1c(Nc2nc3ccccc3n2C)nc2ccccc21 -2.95%
CCN(CC)CCCNC(=O)CCC(=O)NNc1nc2ccccc2c2nc(C)nn12 -1.51%
O=c1[nH]c(CSc2ccccn2)nc2c1cnn2-c1ccccc1 -0.631%
COc1ccc(N(C(=O)CCl)C(C)(C(=O)Nc2c(C)cccc2C)c2ccccn2)cc1 (stereo unspecified) 0.0836%
O=S1(=O)Nc2c(ccc3cccnc23)-c2ccccc21 -3.15%
Cc1ccc(C2C3=C(CC(C)(C)CC3=O)NC3=C2C(=O)c2ccccc23)cc1 (stereo unspecified) 0.4%
COc1cc(CN2CCCCC2C(=O)Nc2ccc(Oc3ccccc3)nc2)ccc1O (stereo unspecified) 6.3%
COc1ccc(C(=O)C2CCCN(Cc3cnc(N4CCCC4)s3)C2)cc1OC (stereo unspecified) -2.07%
CCOC(=O)c1sc(NC(=O)CSc2nnc(C(C)C)n2C)nc1C -3.85%
CCCCn1c(Cc2ccccc2)n[nH]c1=S -2.41%
CC(C)(O)C(=O)NN(C(=O)c1ccccc1)c1ccc2ccccc2c1 -2.62%
FC(F)(F)c1nc2ccccc2nc1N/N=C\c1ccccc1 -2.93%
CCc1ccc(CNc2ccc(O)cc2)cc1 -3.25%
CNC(=S)N/N=C(\C)c1ccccc1 -1.21%
COc1ccc2ccccc2c1/C=N/NC(=S)NCCN1CCOCC1 -2.79%
Cc1ccc(N=C2NC(=O)/C(=C/C=C/c3ccco3)S2)cc1 -2.91%
FC(F)(F)c1cnc(N2CCSCC2)c(Cl)c1 -6.12%
CCCC(=O)NC(c1ccccc1OC)c1ccc2cccnc2c1O (stereo unspecified) -3.63%
Cc1ccccc1NS(=O)(=O)c1ccc2oc(=O)ccc2c1 -3.24%
O=[N+]([O-])c1ccc(OCC(O)CN(C2CCCCC2)C2CCCCC2)cc1 (stereo unspecified) -0.892%
COc1ccc(NC(=S)NC(=O)c2ccc(Br)o2)cc1 -3.83%
O=c1ccc(S(=O)(=O)N2CCCC2)c[nH]1 -1.52%
COc1ccc2nc(NC(=S)N(C)C)sc2c1 -2.69%
O=C(/C=C/c1ccc(Cl)cc1)NC(=S)Nc1ccccc1C(=O)O 0.6%
CC(C)NS(=O)(=O)c1ccc(NC(=O)C(C)Oc2ccc(C(=O)c3ccccc3)cc2)cc1 (stereo unspecified) 0.57%
S=c1nc2ccccc2c2nc(-c3ccccc3)[nH]n12 -2.79%
CCOC(=O)c1c(C)[nH]c(N=Nc2ccc(C)cc2C)c1C -10.2%
COc1ccc(N(CC(=O)N2CCCC2)S(C)(=O)=O)cc1 -3.72%
O=C(O)CCC(=O)N1N=C(c2ccccc2)CC1c1ccc2nccnc2c1 (stereo unspecified) -2.51%
CCCCCC1CCC(c2n[nH]c(=S)n2C)CC1 (stereo unspecified) -5.76%
CCOC(=O)C1=C(C)N=c2s/c(=C3/C(=O)Nc4ccccc43)c(=O)n2C1c1ccc(C)cc1 (stereo unspecified) -2.56%
CC1=NN(C(N)=S)C(=O)C1N=Nc1ccc([N+](=O)[O-])cc1 (stereo unspecified) -2.82%
O=C(Oc1c(Cl)cc(Cl)c2cccnc12)c1cccs1 -2.15%

Potency, active:
CCC(NC(C)C)C(O)c1ccc(O)c(O)c1 (stereo unspecified) 2.06 µM
CCC(=O)N1CCC2(CC1)Oc1ccc(Cl)cc1C(=O)C21CC(c2ccccc2)=NO1 (stereo unspecified) 20.6 µM
COc1ccc(Cl)cc1C(Nc1cccnc1)c1ccc2cccnc2c1O (stereo unspecified) 16.4 µM
CCC(NC(C)C)C(O)c1ccc(O)c2[nH]c(=O)ccc12 (stereo unspecified) 0.0164 µM
Cc1ccc(-n2c(SCC(=O)NCc3ccco3)nc3c(sc4ccccc43)c2=O)cc1 13 µM
